# Results as given in the supplement of paper PMC7411054.
# Counter-ions that a name gives are not always drawn.
# What was measured:
# Assay in all cases: lowest phenotypically active concentration; higher = less potent
# Details in all cases: treatment time: 24 h
# WPMY1-CANX-COX4 = tested on: WPMY1-CANX-COX4
# How it was run: (§1)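 Cells from fifteen gene-edited reporter lines (A549, HepG2 and WPMY1) were treated for 24 h at 0.3, 1, 3 or 9 µM and imaged live, four wells per condition. Features were normalised per well to solvent control wells. A condition deviated if ≥3 of 4 wells passed the 95th percentile of control Euclidean distances and was reproducible if its median replicate Pearson correlation beat the 95th percentile of non-replicates; phenotypic activity needed both.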
# HepG2-GM130-SQSTM1 = tested on: HepG2-GM130-SQSTM1
# How it was run: as §1
# HepG2-TUBA1B-RELA = tested on: HepG2-TUBA1B-RELA
# How it was run: as §1
# WPMY1-ACTB-RAB5A = tested on: WPMY1-ACTB-RAB5A
# How it was run: as §1
# WPMY1-TP53BP1-CLTA = tested on: WPMY1-TP53BP1-CLTA
# How it was run: as §1
# WPMY1-TUBA1B-RELA = tested on: WPMY1-TUBA1B-RELA
# How it was run: as §1
# HepG2-CANX-COX4 = tested on: HepG2-CANX-COX4
# How it was run: as §1
# HepG2-TP53BP1-CLTA = tested on: HepG2-TP53BP1-CLTA
# How it was run: as §1
SMILES,lowest phenotypically active concentration (WPMY1-CANX-COX4) [µM],lowest phenotypically active concentration (HepG2-GM130-SQSTM1) [µM],lowest phenotypically active concentration (HepG2-TUBA1B-RELA) [µM],lowest phenotypically active concentration (WPMY1-ACTB-RAB5A) [µM],lowest phenotypically active concentration (WPMY1-TP53BP1-CLTA) [µM],lowest phenotypically active concentration (WPMY1-TUBA1B-RELA) [µM],lowest phenotypically active concentration (HepG2-CANX-COX4) [µM],lowest phenotypically active concentration (HepG2-TP53BP1-CLTA) [µM]
N#C/C(=C/c1ccc(-c2cc(Cl)ccc2Cl)o1)C(=O)Nc1cccc2ncccc12,9,–,–,–,–,–,–,–
CCSc1ccc2c(c1)N(CCCN1CCN(C)CC1)c1ccccc1S2 [thiethylperazine],9,9,9,9,9,9,–,–
NC(=O)C(c1ccccc1)(c1ccccc1)[C@@H]1CCN(CCc2ccc3c(c2)CCO3)C1 [darifenacin],–,9,–,–,9,–,9,9
CC(CN(C)C)CN1c2ccccc2Sc2ccccc21.CC(CN(C)C)CN1c2ccccc2Sc2ccccc21 (centres undefined) [alimemazine],–,9,9,9,–,9,–,9
CN(C)CCCN1c2ccccc2Sc2ccc(C(F)(F)F)cc21 [triflupromazine],9,–,9,9,–,9,–,–
CCN(CCO)CCCC(C)Nc1ccnc2cc(Cl)ccc12 (centres undefined) [hydroxychloroquine],9,9,9,9,–,9,–,–
CC1=C(/C=C/C(C)=C\C=C\C(C)=C\C(=O)O)C(C)(C)CCC1 [tretinoin],1,9,–,1,1,3,≤ 0.3,–
COc1cc(NC(=O)c2cccc(-n3cc(NC(=O)Nc4cccc(C)c4)cn3)c2)cc(OC)c1OC,–,–,–,–,–,9,–,–
Fc1ccc([C@@H]2CCNC[C@H]2COc2ccc3c(c2)OCO3)cc1 [paroxetine],9,9,3,9,9,9,–,9
Clc1ccc2c(c1)C(N1CCNCC1)=Nc1ccccc1O2 [amoxapine],–,9,3,9,–,9,–,–
CN1C(=O)/C(=C2/Nc3ccccc3/C2=N/O)c2ccc(Br)cc21,9,–,–,1,–,–,3,–
CCCc1cc(C)n(C)c(=O)c1CN(C)C(=O)c1cc(-c2ccc(N3CCN(C(C)C)CC3)nc2)cc2c1cnn2C(C)C,3,3,–,3,9,9,–,3
Cc1cc(CS(=O)(=O)c2ccccc2)cc(OCc2ccc(CN3CCC[C@@H]3CO)cc2)c1 [PF 543 hydrochloride],–,9,–,9,–,–,–,9
O=C1Cc2cc(CCN3CCN(c4nsc5ccccc45)CC3)c(Cl)cc2N1 [ziprasidone],–,3,3,–,–,–,–,9
CCOC(=O)c1c(CSc2ccccc2)n(C)c2cc(Br)c(O)c(CN(C)C)c12 [arbidol],–,9,9,–,–,–,9,9
"CCCCCCCCCCCCC/C=C/[C@@H](O)[C@H](CO)N(C)C [N,N-Dimethylsphingosine]",3,9,9,3,9,3,3,3

SMILES,lowest phenotypically active concentration (WPMY1-CANX-COX4) [µM],lowest phenotypically active concentration (HepG2-GM130-SQSTM1) [µM],lowest phenotypically active concentration (HepG2-TUBA1B-RELA) [µM],lowest phenotypically active concentration (WPMY1-ACTB-RAB5A) [µM],lowest phenotypically active concentration (WPMY1-TP53BP1-CLTA) [µM],lowest phenotypically active concentration (WPMY1-TUBA1B-RELA) [µM],lowest phenotypically active concentration (HepG2-CANX-COX4) [µM],lowest phenotypically active concentration (HepG2-TP53BP1-CLTA) [µM]
CN(C)CC(O)Cn1c2ccc(Br)cc2c2cc(Br)ccc21 (centres undefined) [Wiskostatin],3,3,3,3,9,3,9,3
O=C(NCCN1CCC(n2c(=O)[nH]c3ccccc32)CC1)c1cc2cc(F)ccc2[nH]1,9,9,9,9,9,9,9,9
COCCCC/C(=N/OCCN)c1ccc(C(F)(F)F)cc1 [fluvoxamine],–,–,9,9,–,–,–,9
COc1ccccc1C(=O)Nc1cc2c(cc1N1CCCC1)n(C)c(=O)n2C,–,–,–,9,–,–,–,–
O=c1cc(-c2ccccc2)oc2cc(O)cc(O)c12 [Chrysin],9,–,–,–,9,–,–,–
CCc1nc(-c2cccc(C)c2)c(-c2ccnc(NC(=O)c3ccccc3)c2)s1,–,1,1,9,–,9,1,3
CC1CNCCN1S(=O)(=O)c1cccc2cnccc12 (centres undefined) [H-7 dihydrochloride],9,9,9,9,–,9,9,–
Nc1ncnc2c1c(-c1ccc(Oc3ccccc3)cc1)nn2C1CCCC1,–,–,–,–,3,–,–,–
O=C(Nc1ccc(CN2CCOCC2)cc1)c1ccc(-c2cccc(Cl)c2)o1,–,–,9,–,–,–,–,–
COc1cc2nccc(Oc3ccc(NC(=O)C4(C(=O)Nc5ccc(F)cc5)CC4)cc3)c2cc1OC,–,–,–,3,–,–,–,–
CC(C)c1nc(CN(C)C(=O)N[C@H](C(=O)N[C@@H](Cc2ccccc2)C[C@H](O)[C@H](Cc2ccccc2)NC(=O)OCc2cncs2)C(C)C)cs1 [ritonavir],–,9,–,–,–,–,–,–
O=C1c2c(O)cccc2Cc2cccc(O)c21 [anthralin],–,–,–,9,–,9,–,–
Nc1cc(N)c(N)cc1N [FAK Inhibitor 14],9,–,3,3,9,1,–,9
CC(C)(C)c1ccc(C(O)CCCN2CCC(C(O)(c3ccccc3)c3ccccc3)CC2)cc1 (centres undefined) [terfenadine],–,–,1,–,–,3,–,–
Cc1ccc(S(=O)(=O)c2ccc([N+](=O)[O-])o2)cc1,9,9,3,3,3,9,–,–
